Common to all, as to assay: DAPPL (digital affinity profiling via proximity ligation, sequencing); 10 mM Tris-HCl pH 7.5, 50 mM NaCl, 1 mM DTT, 4% glycerol, room temperature, 30 min; GST-TFs on glutathione beads, 16-mer random dsDNA library, 0.1% formaldehyde crosslink after washing; high values mean tight binding
What all share (details): protein: recombinant; tags: N-terminal GST; dsDNA, one strand shown

The target of assay [1] is T1, ELK1 (Homo sapiens, UniProt P19419 1-428).
T1 sequence: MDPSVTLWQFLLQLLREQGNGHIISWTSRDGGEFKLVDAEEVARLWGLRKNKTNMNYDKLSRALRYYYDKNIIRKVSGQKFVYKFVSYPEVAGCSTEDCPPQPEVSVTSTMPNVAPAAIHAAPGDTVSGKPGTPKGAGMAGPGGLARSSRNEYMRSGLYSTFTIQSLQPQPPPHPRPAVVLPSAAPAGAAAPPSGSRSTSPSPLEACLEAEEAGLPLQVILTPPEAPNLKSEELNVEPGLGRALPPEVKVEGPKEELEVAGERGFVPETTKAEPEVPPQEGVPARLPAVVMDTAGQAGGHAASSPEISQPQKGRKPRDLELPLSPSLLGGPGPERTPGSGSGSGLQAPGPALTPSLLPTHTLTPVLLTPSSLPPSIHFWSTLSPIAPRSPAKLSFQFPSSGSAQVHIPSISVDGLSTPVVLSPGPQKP
A digest of the protocol: (§1)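 GST fusions of human transcription factors were expressed in yeast and captured with glutathione beads. Once given DNA barcodes and pooled alongside a tag-only sample, they were incubated for 30 min at room temperature with 200 nmole of a random double-stranded 16-mer DNA library in Tris/NaCl/DTT/glycerol buffer, then washed, crosslinked (0.1% formaldehyde), proximity-ligated, PCR-amplified and sequenced on an Illumina NextSeq500. The binding signal of each hexamer is its read frequency for a factor divided by its frequency for the tag-only sample.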

Assay [2] addresses T2, GABPA (Homo sapiens, UniProt Q06546 1-454).
T2 sequence: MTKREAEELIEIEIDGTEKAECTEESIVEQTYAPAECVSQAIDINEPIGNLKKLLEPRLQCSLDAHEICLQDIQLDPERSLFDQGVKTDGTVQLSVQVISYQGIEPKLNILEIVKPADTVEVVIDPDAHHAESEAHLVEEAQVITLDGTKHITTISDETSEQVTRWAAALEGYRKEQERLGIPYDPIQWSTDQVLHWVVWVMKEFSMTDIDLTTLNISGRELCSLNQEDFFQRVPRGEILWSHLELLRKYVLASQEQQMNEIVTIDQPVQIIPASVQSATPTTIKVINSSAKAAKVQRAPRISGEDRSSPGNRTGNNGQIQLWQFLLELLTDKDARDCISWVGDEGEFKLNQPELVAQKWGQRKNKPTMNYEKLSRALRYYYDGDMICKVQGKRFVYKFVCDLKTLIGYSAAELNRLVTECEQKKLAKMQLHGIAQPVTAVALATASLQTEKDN
The procedure, abridged: as §1

The target in assay [3] is T3, ERG (Homo sapiens, UniProt P11308 1-479).
T3 sequence: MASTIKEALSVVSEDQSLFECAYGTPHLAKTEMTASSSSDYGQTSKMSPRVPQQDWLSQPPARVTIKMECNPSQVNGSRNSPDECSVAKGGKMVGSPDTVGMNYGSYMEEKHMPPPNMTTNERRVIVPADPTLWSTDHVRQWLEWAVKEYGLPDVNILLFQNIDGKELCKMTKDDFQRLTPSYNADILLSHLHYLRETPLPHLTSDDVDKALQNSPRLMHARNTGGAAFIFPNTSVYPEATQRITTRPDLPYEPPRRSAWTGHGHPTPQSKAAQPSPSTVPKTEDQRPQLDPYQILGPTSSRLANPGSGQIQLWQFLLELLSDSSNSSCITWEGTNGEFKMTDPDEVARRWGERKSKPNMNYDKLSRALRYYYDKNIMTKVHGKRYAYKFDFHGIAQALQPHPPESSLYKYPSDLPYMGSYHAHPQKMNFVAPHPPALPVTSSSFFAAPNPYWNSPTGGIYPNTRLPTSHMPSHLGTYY
A digest of the protocol: as §1

Assay [4] has as its target ELF1 (Homo sapiens, UniProt P32519 1-619). A digest of the protocol: as §1
The target in assay [5] is T4, EHF (Homo sapiens, UniProt Q9NZC4 1-300).
T4 sequence: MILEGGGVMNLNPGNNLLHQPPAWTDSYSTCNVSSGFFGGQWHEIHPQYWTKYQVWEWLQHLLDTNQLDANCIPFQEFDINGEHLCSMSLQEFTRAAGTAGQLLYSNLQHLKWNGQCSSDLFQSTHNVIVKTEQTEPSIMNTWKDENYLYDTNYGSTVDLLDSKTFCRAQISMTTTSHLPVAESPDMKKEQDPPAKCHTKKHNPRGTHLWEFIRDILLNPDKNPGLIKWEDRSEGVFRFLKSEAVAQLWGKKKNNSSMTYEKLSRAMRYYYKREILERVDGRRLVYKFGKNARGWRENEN
The procedure, abridged: as §1

In assay [6] the target is SPIB (Homo sapiens, UniProt Q01892 1-262). A digest of the protocol: as §1
SPIB, sequence (Q01892 whole entry): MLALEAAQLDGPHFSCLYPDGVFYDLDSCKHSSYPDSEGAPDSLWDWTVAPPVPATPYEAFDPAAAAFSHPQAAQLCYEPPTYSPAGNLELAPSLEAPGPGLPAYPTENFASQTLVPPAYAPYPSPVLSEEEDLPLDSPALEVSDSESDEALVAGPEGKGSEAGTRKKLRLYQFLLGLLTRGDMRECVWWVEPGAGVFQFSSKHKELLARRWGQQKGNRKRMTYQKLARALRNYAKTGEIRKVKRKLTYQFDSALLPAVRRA
The target in assay [7] is T5, FEV (Homo sapiens, UniProt Q99581 1-238).
T5 sequence: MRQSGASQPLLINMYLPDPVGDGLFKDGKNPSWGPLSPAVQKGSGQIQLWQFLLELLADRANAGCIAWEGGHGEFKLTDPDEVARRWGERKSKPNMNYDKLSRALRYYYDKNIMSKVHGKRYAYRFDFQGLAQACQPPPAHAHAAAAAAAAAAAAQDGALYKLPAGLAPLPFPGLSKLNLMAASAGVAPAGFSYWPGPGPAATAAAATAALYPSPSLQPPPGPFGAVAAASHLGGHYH
The procedure, abridged: as §1

Assay [8] addresses ETV5 (Homo sapiens, UniProt P41161 1-510). A digest of the protocol: as §1
Assay [9] has as its target ELF4 (Homo sapiens, UniProt Q99607 1-663). A digest of the protocol: as §1
In assay [10] the target is T6, ELK4 (Homo sapiens, UniProt P28324-2 1-405).
T6 sequence: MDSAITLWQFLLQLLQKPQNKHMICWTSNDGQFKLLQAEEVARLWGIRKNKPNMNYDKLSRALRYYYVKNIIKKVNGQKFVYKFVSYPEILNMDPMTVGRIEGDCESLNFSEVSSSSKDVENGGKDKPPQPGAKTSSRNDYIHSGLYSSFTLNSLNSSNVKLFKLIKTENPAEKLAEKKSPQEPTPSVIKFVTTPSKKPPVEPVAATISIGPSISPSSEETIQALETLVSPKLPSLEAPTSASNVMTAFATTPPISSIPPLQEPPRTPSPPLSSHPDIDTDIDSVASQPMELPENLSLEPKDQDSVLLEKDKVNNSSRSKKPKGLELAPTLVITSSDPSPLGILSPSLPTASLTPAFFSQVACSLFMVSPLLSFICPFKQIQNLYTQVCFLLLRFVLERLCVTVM
A digest of the protocol:
as §1

Assay [11] addresses T7, ETV2 (Homo sapiens, UniProt O00321 1-342).
T7 sequence: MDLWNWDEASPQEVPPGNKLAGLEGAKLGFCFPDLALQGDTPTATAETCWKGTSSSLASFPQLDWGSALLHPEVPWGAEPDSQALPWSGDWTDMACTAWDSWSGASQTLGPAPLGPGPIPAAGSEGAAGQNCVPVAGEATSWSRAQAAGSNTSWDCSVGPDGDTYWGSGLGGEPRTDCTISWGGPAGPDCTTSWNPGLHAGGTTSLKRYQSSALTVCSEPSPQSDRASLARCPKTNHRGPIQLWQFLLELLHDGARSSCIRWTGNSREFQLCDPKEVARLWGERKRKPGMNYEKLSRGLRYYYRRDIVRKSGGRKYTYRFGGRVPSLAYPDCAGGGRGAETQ
The procedure, abridged:
as §1

The target of assay [12] is T8, ELF3 (Homo sapiens, UniProt P78545 1-371).
T8 sequence: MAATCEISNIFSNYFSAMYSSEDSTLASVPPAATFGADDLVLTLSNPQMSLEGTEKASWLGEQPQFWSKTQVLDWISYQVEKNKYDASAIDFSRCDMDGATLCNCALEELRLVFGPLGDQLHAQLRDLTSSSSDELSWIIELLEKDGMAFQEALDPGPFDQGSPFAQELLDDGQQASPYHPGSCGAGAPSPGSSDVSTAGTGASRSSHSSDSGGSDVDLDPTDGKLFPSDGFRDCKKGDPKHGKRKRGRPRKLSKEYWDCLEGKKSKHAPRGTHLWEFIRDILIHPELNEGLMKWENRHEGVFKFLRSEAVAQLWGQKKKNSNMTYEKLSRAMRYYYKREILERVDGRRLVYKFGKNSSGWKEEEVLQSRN
The procedure, abridged:
as §1

The target in assay [13] is ETV1 (Homo sapiens, UniProt P50549 1-477). A digest of the protocol:
as §1

The target of assay [14] is T9, ETV3L (Homo sapiens, UniProt Q6ZN32 1-361).
T9 sequence: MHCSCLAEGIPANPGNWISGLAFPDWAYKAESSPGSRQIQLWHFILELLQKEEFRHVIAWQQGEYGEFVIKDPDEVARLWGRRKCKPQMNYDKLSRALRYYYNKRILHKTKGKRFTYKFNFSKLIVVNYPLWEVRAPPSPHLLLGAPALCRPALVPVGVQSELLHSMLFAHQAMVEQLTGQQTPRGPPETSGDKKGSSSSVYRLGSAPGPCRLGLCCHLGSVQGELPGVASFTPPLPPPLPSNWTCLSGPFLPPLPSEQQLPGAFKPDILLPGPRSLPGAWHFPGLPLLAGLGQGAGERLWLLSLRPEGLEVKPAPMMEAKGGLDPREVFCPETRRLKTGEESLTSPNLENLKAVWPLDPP
A digest of the protocol:
as §1

The target of assay [15] is T10, ETS2 (Homo sapiens, UniProt P15036 1-469).
T10 sequence: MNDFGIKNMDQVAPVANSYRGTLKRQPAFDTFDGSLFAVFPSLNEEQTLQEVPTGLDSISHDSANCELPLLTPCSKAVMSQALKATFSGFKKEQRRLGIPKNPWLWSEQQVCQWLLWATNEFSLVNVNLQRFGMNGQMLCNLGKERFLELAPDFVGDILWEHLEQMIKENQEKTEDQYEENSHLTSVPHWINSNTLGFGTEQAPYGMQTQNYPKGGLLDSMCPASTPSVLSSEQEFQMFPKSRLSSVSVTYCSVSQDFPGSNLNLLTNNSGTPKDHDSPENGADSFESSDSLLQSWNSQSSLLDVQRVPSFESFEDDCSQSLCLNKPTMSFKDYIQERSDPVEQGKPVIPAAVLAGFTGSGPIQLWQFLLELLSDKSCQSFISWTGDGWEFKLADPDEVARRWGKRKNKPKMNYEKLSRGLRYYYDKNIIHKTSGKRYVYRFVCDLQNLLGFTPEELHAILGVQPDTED
The procedure, abridged: as §1

The target of assay [16] is T11, SPDEF (Homo sapiens, UniProt O95238 1-335).
T11 sequence: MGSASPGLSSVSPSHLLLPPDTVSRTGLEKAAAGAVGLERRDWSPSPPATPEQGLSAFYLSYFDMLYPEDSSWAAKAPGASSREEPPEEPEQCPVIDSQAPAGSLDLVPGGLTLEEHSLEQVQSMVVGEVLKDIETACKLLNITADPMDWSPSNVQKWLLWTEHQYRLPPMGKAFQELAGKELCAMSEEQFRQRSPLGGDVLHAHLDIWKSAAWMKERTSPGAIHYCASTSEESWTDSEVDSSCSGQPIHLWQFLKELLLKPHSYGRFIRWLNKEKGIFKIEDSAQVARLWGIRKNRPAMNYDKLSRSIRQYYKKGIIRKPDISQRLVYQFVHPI
A digest of the protocol: as §1

Assay [17] concerns the target T12, ETV7 (Homo sapiens, UniProt Q9Y603 1-341).
T12 sequence: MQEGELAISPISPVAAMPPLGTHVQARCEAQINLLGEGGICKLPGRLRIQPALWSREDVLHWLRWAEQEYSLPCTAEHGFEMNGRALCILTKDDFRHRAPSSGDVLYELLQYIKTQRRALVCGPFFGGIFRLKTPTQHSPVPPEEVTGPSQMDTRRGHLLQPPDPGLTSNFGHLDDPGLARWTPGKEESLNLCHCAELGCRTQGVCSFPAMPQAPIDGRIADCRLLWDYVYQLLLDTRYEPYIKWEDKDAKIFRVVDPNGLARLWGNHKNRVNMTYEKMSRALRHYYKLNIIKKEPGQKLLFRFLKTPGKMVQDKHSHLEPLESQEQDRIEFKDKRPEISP
The procedure, abridged:
as §1

For assay [18], the target named is T13, ETV3 (Homo sapiens, UniProt P41162-2 1-143).
T13 sequence: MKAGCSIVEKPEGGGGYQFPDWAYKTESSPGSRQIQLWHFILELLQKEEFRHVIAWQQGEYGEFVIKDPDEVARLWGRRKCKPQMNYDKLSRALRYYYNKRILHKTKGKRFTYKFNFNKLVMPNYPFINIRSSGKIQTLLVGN
The procedure, abridged:
as §1

The target in assay [19] is ETV6 (Homo sapiens, UniProt P41212 1-452). A digest of the protocol:
as §1

ETV6, sequence (P41212 whole entry): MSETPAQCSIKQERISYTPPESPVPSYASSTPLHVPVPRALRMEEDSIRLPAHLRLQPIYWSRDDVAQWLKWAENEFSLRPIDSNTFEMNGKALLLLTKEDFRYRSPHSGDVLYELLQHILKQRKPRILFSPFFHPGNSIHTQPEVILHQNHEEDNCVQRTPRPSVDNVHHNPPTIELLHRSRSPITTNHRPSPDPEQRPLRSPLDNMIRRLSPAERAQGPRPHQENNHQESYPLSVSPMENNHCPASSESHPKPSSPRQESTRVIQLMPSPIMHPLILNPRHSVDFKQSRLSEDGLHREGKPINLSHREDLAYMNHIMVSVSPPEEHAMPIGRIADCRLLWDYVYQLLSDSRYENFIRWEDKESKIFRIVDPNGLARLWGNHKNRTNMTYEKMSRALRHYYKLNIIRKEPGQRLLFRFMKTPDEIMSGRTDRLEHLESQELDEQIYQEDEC
ETV1, sequence (P50549 whole entry): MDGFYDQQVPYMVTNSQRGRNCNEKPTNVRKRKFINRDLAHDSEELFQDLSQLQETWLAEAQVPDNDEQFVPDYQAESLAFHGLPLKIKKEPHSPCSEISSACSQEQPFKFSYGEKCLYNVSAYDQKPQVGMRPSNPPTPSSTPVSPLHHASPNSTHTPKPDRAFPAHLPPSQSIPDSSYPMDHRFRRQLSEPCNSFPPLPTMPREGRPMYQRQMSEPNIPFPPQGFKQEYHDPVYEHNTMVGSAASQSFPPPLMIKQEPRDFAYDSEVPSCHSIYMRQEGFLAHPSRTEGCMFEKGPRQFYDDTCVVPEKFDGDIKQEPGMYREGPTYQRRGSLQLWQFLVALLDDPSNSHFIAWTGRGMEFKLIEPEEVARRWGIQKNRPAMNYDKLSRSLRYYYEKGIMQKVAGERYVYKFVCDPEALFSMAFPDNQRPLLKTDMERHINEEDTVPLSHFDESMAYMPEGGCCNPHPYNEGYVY
ELF4, sequence (Q99607 whole entry): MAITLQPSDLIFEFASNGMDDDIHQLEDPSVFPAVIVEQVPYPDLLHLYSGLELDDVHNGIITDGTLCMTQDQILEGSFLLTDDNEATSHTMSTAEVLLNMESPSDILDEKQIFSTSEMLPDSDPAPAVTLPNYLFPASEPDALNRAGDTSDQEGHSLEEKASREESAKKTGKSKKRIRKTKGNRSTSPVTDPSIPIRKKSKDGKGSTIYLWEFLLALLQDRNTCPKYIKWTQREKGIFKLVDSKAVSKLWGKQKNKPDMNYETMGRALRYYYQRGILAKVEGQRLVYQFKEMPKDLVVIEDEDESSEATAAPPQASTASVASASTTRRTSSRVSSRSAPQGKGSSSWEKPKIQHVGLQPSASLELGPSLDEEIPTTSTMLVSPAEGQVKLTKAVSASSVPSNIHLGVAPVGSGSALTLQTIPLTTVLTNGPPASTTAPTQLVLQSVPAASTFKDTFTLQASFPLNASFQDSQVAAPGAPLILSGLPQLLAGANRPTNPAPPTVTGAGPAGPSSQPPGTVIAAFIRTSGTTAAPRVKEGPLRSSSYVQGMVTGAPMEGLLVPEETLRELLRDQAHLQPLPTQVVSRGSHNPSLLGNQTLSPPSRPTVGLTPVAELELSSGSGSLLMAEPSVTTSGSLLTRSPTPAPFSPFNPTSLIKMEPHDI
ETV5, sequence (P41161 whole entry): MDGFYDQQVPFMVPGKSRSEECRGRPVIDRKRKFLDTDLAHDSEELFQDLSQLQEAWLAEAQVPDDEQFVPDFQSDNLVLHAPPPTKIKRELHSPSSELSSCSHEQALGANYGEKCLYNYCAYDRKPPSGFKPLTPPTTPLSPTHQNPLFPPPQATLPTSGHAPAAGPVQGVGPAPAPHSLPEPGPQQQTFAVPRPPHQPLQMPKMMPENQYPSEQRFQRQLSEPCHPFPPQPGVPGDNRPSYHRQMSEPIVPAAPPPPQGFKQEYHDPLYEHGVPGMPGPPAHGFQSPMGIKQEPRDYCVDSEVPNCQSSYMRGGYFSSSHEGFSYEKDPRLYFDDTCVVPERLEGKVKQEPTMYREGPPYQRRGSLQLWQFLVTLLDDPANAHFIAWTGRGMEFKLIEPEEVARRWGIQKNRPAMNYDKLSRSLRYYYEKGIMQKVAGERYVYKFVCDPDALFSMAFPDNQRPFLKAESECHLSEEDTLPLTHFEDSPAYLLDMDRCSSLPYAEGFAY
ELF1, sequence (P32519 whole entry): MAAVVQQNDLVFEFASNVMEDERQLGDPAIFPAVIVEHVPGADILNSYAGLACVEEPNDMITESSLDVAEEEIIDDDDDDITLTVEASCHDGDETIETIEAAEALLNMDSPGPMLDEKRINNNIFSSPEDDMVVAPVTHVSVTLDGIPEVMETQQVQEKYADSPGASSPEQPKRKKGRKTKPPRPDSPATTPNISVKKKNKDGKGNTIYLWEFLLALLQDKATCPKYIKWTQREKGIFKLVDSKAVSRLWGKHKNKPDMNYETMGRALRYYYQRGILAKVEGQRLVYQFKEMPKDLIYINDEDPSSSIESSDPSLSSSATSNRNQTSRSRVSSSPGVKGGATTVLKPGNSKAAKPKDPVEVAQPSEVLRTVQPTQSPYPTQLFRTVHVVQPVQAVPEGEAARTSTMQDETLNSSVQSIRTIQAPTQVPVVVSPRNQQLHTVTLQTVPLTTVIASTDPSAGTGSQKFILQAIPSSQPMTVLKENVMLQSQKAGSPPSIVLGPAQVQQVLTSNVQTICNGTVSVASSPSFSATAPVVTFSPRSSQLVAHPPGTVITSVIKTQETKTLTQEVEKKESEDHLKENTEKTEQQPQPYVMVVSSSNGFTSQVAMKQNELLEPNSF

For the sequence CGCCTG, the binding signal in assay [1] is 1.17 fold enrichment (6-mer frequency, TF over GST control); in assay [2], 1.08 fold enrichment (6-mer frequency, TF over GST control); in [3] it was 1.15 fold enrichment (6-mer frequency, TF over GST control); in assay [4], 1.12 fold enrichment (6-mer frequency, TF over GST control); in assay [5] it was 1.11 fold enrichment (6-mer frequency, TF over GST control); in assay [6], 1.07 fold enrichment (6-mer frequency, TF over GST control). The binding signal in [7] is 1.08 fold enrichment (6-mer frequency, TF over GST control); in assay [8], 1.18 fold enrichment (6-mer frequency, TF over GST control); in assay [9], 1.05 fold enrichment (6-mer frequency, TF over GST control); in assay [10], 1.17 fold enrichment (6-mer frequency, TF over GST control); in assay [11], 1.01 fold enrichment (6-mer frequency, TF over GST control); in assay [12], 1.19 fold enrichment (6-mer frequency, TF over GST control). Moreover, the binding signal was 1.09 fold enrichment (6-mer frequency, TF over GST control) in assay [13]; 1.1 fold enrichment (6-mer frequency, TF over GST control) in assay [14]; 1.12 fold enrichment (6-mer frequency, TF over GST control) in assay [15]; 1.03 fold enrichment (6-mer frequency, TF over GST control) in assay [16]; 1.01 fold enrichment (6-mer frequency, TF over GST control) in assay [17]; 1.06 fold enrichment (6-mer frequency, TF over GST control) in assay [18]. Moreover, the binding signal in assay [19] was 1.14 fold enrichment (6-mer frequency, TF over GST control).

The record behind these values is PMC7862700, “An all-to-all approach to the identification of sequence-specific readers for epigenetic DNA modifications on cytosine”.
